Where “and” joins values, the source holds several entries; their conditions need not be identical. Equal values may be shown once. Calls of active or inactive are those of the source. How the calls were made is not given here.
These compounds were tested against L-lactate dehydrogenase (Plasmodium falciparum (isolate CDC / Honduras)) (UniProt Q27743) (assay: PfLDH activity inhibition – cell lysate, 3D7 strain, counter-screen for P. falciparum growth inhibition project (AID 2304;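 further: 0% = vehicle and 100% = reference inhibitor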)). Conditions: P. falciparum 3D7 crude extract, LDH APAD/NBT absorbance; at 2 µM; active compounds read high.
Sequence of L-lactate dehydrogenase (Plasmodium falciparum (isolate CDC / Honduras)) (Q27743 whole entry, looked up): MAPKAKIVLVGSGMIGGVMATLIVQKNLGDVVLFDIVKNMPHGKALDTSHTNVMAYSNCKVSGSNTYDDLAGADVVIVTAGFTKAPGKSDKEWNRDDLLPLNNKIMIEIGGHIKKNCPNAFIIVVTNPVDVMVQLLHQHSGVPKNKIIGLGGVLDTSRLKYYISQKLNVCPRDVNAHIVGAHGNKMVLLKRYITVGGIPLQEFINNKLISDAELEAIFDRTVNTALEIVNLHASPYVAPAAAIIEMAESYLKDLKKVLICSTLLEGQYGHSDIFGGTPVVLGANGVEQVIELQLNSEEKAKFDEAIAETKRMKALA

Compound | inhibition
CCCCCOc1ccc(CC(C)NCC(O)c2cccc(Cl)c2)cc1 (configuration not stated) | 2% (inactive)
Cc1[nH]c2cc(Cl)ccc2c1C1=CCN(CCN2CCOc3c(Br)cccc3C2=O)CC1 | 4% (inactive)
COc1ccc(O)c(CN2CCN(c3cc(C)ccc3C)CC2)c1 | 2% (inactive)
O=C(CCCCCc1ccccc1)NC1CCC(CN2CCC(c3c[nH]c4ccccc34)CC2)CC1 (configuration not stated) | -3% (inactive)
CC(=O)C1(c2ccccc2)CCN(CCC(NC(=O)c2cc(C(F)(F)F)cc(C(F)(F)F)c2)c2ccc(Cl)c(Cl)c2)CC1 (configuration not stated) | 2% (inactive)
C/C=C1\CN2CC[C@H]1C[C@@H]2[C@@H](O)c1ccnc2ccc(O)cc12 | -4% (inactive)
O=C(/C=C/c1cccc(F)c1)NC1CCC(CN2CCC(c3c[nH]c4ccccc34)CC2)CC1 (configuration not stated) | -1% (inactive) and 0% (inactive)
CC[C@H]1CN2CC[C@@H]1C[C@H]2[C@H](O)c1cc(N2CCC(O)CC2)nc2ccc(OC)cc12 | 3% (inactive)
COc1ccc(CN2CCN(CCOC(c3ccc(F)cc3)c3ccc(F)cc3)CC2)c(O)c1 | -6% (inactive)
CC[C@H]1CN2CC[C@@H]1C[C@H]2[C@H](O)c1cc(-c2cc(Cl)cc(Cl)c2)nc2ccc(OC)cc12 | -1% (inactive)
CS(=O)(=O)Nc1ccc2[nH]cc(C3C[C@H]4CC[C@@H](C3)N4CC3CCC(NC(=O)/C=C/c4ccc(Cl)c(Cl)c4)CC3)c2c1 (some centres not stated) | 7% (inactive)
CC(C)CNCc1ccc(-c2cccc(CN(C(=O)Nc3ccccc3)C3CCN(Cc4ccccc4)CC3)c2)cc1 | 4% (inactive)

From PubChem BioAssay
